# Reference: PubChem BioAssay (Tox21)
# Activity calls are given as the source filed them. Where a call stands in place of a potency, no number is given. Calls follow the shape of the dose curve; as a rule, active = well fitted curve in the direction sought with a large enough effect in the repeat runs; inconclusive = weak or mixed curves; inactive = flat fitted curve, though single readings scatter.
# Assay: qHTS assay to test for compound auto fluorescence at 460 nm (blue) in HepG2 cell free culture (AID 720685)
# Conditions: Cell-free culture medium, blue autofluorescence 405/460 nm; series mostly up to 91.3 µM; fluorescence, % of fluorescent control: at the top concentration
# In short: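 Cell-free plates of MEM plus 10% FBS received 23 nL compound or DMSO vehicle; blue-channel (405/460 nm) intensity scored against triamterene as reference fluorophore.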
Structure (SMILES),Potency,"fluorescence, % of fluorescent control"
Cc1cc(O)cc(C)c1Cl,inactive,
COCC(=O)O,inactive,
O=Nc1ccc(O)cc1,inactive,
Oc1ccc(OCc2ccccc2)cc1,inactive,
CC(C)Cc1ccccc1,inactive,
CN(C)c1cccc(O)c1,,2.71% [at 95.7 µM] (inactive)
CCOC(=O)C1OC1c1ccccc1 (centres undefined),inactive,
Cc1cc(NS(=O)(=O)c2ccc(N)cc2)no1,inactive,
CC1COc2ccccc2N1C(=O)C(Cl)Cl (centres undefined),inactive,
CCc1ccc(O)cc1,inactive,
OC1CCCC1,inactive,
CCCCNC(N)=O,inactive,
CS(=O)(=O)c1ccc([C@@H](O)[C@@H](CO)NC(=O)C(Cl)Cl)cc1,inactive,
Clc1cc(Cl)c(Cl)cc1Cl,inactive,
CC(C)(C)C(=O)C1C(=O)c2ccccc2C1=O,inactive,
CC(=O)Nc1ccc(C(=O)O)cc1,inactive,
CCCCCCCCCCCCN,inactive,
CCCCC(CC)COC(C)=O (centres undefined),inactive,
CCCCCC/C=C/CCCCCCCC(=O)O,inactive,
O=C1O[C@H](CO)[C@@H](O)[C@H](O)[C@H]1O,inactive,

Structure (SMILES),Potency,"fluorescence, % of fluorescent control"
O=C1N=C(O)CN1/N=C/c1ccc(-c2ccc([N+](=O)[O-])cc2)o1,inactive,
Nc1cc(-c2ccncc2)c[nH]c1=O,inactive,
OCC1CCCO1 (centres undefined),inactive,
C[C@@H](O)[C@H]1C(=O)N2C(C(=O)O)=C(S[C@@H]3CN[C@H](C(=O)N(C)C)C3)[C@H](C)[C@H]12,,0.264% [at 46 µM] (inactive)
CCCCCCCCCCC=CC1CC(=O)OC1=O (centres undefined),inactive,
COC(=O)Nc1nc2ccc(Sc3ccccc3)cc2[nH]1,inactive,
OCCOCCOCCOCCO,inactive,
O=C(O)c1ccc([N+](=O)[O-])cc1,inactive,
C=C(C)C(=O)OCC(CC)(COC(=O)C(=C)C)COC(=O)C(=C)C,inactive,
Clc1ccc(Cl)c(Cl)c1Cl,inactive,
C=C1C2CCC(C2)C1(C)C (centres undefined),inactive,
CC(C)(C)C1CCC(O)CC1 (centres undefined),inactive,
Cc1ccc(N)c(S(=O)(=O)O)c1,inactive,
O=c1c(-c2ccc(O)cc2)coc2cc(O)ccc12,,0.707% (inactive)
COCC(C)O (centres undefined),inactive,
CC1CC(OC(=O)c2ccccc2O)CC(C)(C)C1 (centres undefined),inactive,
CCOC(=O)/C=C\C(=O)OCC,inactive,
CCCCCCCCCCCCOCC1CO1 (centres undefined),inactive,
C[C@@H]1O[C@@H](OC[C@H]2O[C@@H](Oc3c(-c4ccc(O)c(O)c4)oc4cc(O)cc(O)c4c3=O)[C@H](O)[C@@H](O)[C@@H]2O)[C@H](O)[C@H](O)[C@H]1O,inactive,
